From PubChem BioAssay AID2685 (National Center for Advancing Translational Sciences (NCATS), 2010)
Screen size: about 320,000 compounds; about 2,100 (0.66%) were called active. Another 53% or so got no clear call; they are omitted. Calls follow the shape of the dose curve; as a rule, active = well fitted inhibition curve with a large enough effect in the signal ratio, with a control signal flat (not every such curve was filed as active); inconclusive = small, poorly fitted or top-dose-only effect, or effect the other way, or a change in a side signal; inactive = flat fitted curve, though single readings scatter; the % refers to the signal ratio. For the sample, actives were picked, then their nearest neighbours and some compounds at random.

assay: qHTS Assay for Lipid Storage Modulators in Drosophila S3 Cells; conditions: BODIPY lipid droplet fluorescence, 18-24 h, cells fed with added oleic acid; cell number change: measured here: cell count max response; series mostly up to 46.1 µM; lipid storage change, negative = inhibition: at the top concentration;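 as to cell number change: cells counted by Cell Tracker Red CMTPX staining in the red channel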; as to lipid storage change, negative = inhibition: % is scaled to controls: 0 for no effect and ±100 for the full control effect
Procedure, shortened: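 Drosophila S3 cells loaded with oleic acid (400 uM, as added) and compounds at several concentrations; lipid droplets imaged by 488-nm laser-scanning cytometry, 500–530 nm intensity and object ratio to cell channel. Percent activity normalized to 20 uM Triacsin C.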
Potency is read from the fitted curve at half-maximal effect.

Structure (SMILES) | outcome | cell number change | lipid storage change, negative = inhibition | Potency
CCOc1ccc(NS(=O)(=O)c2cc(C(=O)N3CC(C)OC(C)C3)ccc2C)cc1 (stereo not drawn) | – | – | 17.9% (inactive) | –
C=CCn1c(=S)[nH]c2cc(C(=O)NCCc3ccc(S(N)(=O)=O)cc3)ccc2c1=O | – | 16.5% | 3.58% (inactive) | –
Cc1ccc(CNC(=O)C(N=C2NS(=O)(=O)c3ccccc32)C(C)C)cc1 (stereo not drawn) | – | 10.7% | 8% (inactive) | –
Oc1ccc2ccccc2c1N=Nc1ccc(F)cc1 | – | -18.6% | – | 5.8 µM (active)
O=C(COC(=O)c1c(Cl)cccc1Cl)NC1CCCCC1 | – | – | 3.06% (inactive) | –
CCC(C(=O)NC1CCCCC1)N(Cc1cccs1)C(=O)c1snc(C(N)=O)c1N (stereo not drawn) | inactive | – | – | –
COC(=O)c1cc(C(=O)N2CCc3ccccc32)cc([N+](=O)[O-])c1 | – | 3.51% | 8.69% (inactive) | –
COc1cccc(CC(=O)Nc2nc3c(s2)C(=O)CC(C)(C)C3)c1 | – | – | 6.69% (inactive) | –
CCOC(=O)CN1C(=O)C2(OCCCO2)c2cc(Br)ccc21 | inactive | -7.87% | – | –
COc1ccc(/C=C2/C(=N)N3C(=NC2=O)Sc2cc(S(C)(=O)=O)ccc23)cc1OC | inactive | 20.5% | – | –
Cc1nc(Cl)sc1C(=O)Nc1ccc(C(C)(C)C)cc1 | – | 1.1% | – | 7.31 µM (active)
O=C(COc1ccc([N+](=O)[O-])cc1)N1CCc2ccccc2C1 | – | 20% | 14.6% (inactive) | –
CC(C)(C)c1ccc(NC(=O)Nc2ccc3ccccc3n2)cc1 | inactive | 14.5% | – | –
Cc1cccc2sc(NC(=O)C3CSC4(C)CCC(=O)N34)nc12 (stereo not drawn) | – | 14.2% | -1.42% (inactive) | –
C/C(=N\NC(=O)c1ccc(-c2ccccc2)cc1)C1C(=O)c2ccccc2C1=O | – | 2.31% | -10.9% (inactive) | –
Cc1ccn(CC(C)C(=O)O)n1 (stereo not drawn) | – | 3.92% | 0.546% (inactive) | –
O=C(CN1C(=O)c2ccccc2C1=O)OCCOCCN=C1NS(=O)(=O)c2ccccc21 | – | 10.2% | 10.3% (inactive) | –
Cn1c(C(=O)O)cc2c(=O)n3ccccc3nc21 | inactive | 3.26% | – | –
Cc1cc(-c2ccc(C)c(S(=O)(=O)N3CC(=O)Nc4ccccc43)c2)on1 | – | 3.36% | – | 1.03 µM (active)
O=C(Nc1ccccc1C(=O)NC1CC1)c1ccccc1 | – | 10.8% | 3.91% (inactive) | –
Cc1c(Cc2ccccc2)c(=O)oc2cc(OCC(=O)N3CCC(C(N)=O)CC3)ccc12 | – | 23.5% | -27.3% (inactive) | –
Cc1c(C(=O)N/N=C/C(C)C)[nH]c2ccc([N+](=O)[O-])cc12 | – | -4.9% | 1.18% (inactive) | –
O=C(NC(Cc1ccccc1)C(=O)O)/C(=C/c1cccc(Br)c1)NC(=O)c1ccco1 (stereo not drawn) | – | – | – | 1.84 µM (active)
Cc1c(C(=O)NCC2COc3ccccc3O2)oc2ccc(S(=O)(=O)N3CC(C)CC(C)C3)cc12 (stereo not drawn) | inactive | 0.959% | – | –

Structure (SMILES) | outcome | cell number change | lipid storage change, negative = inhibition | Potency
Cc1cc(C)cc(NC(=O)c2sc3nc4n(c(=O)c3c2C)CCC4)c1 | – | -23.1% | – | 18.4 µM (active)
COc1ccc(CCNC(=O)COC(=O)c2cnc(C)cn2)cc1OC | – | 5.11% | 1.54% (inactive) | –
O=c1c(Cl)c(N2CCNCC2)cnn1C12CC3CC(CC(C3)C1)C2 | – | 5.13% | 1.07% (inactive) | –
CC(C)[C@H](NC(=O)C1(c2ccccc2)CCN(C(=O)OC(C)(C)C)CC1)C(=O)O | – | 0.279% | -1.69% (inactive) | –
COc1ccccc1CCC(=O)OCC(=O)Nc1cc(C)nn1-c1ccccc1 | – | 9.67% | 17.4% (inactive) | –
CCc1ccc(NC(=O)C(=S)NC2CCCCC2)cc1 | – | 1.88% | 0.149% (inactive) | –
CCOc1ccc(/C=N/NC(=O)c2cc3ccccc3cc2OC)cc1 | inactive | – | – | –
CSc1ccc(C2C(C(=O)c3ccco3)=C(O)C(=O)N2c2nnc(SC)s2)cc1 (stereo not drawn) | – | -24.7% | – | 7.31 µM (active)
COc1ccc(C=O)cc1Cn1ccnc1C | – | -21.5% | -6.92% (inactive) | –
COC(=O)[C@H](CCSC)NC(=O)Nc1ccc(C)c(C)c1 | – | -12.2% | – | 5.17 µM (active)
Cc1onc(-c2ccccc2)c1-c1ccnn1C(=O)NC(C)C | – | 15.2% | -0.97% (inactive) | –
CCc1ccc(OCCCCCn2ccnc2)cc1 | – | -11.6% | – | 4.61 µM (active)
Cc1ccc(P(=O)(OCCN2CCOCC2)C(C)(C)C)o1 (stereo not drawn) | – | -0.698% | -11.2% (inactive) | –
COCc1cc(C)nc(SCC[N+](C)(C)CC(=O)c2ccc(Br)cc2)c1C#N | – | – | 0.0033% (inactive) | –
COc1ccc(NC(=O)CSc2nnnn2C2CCCC2)cc1 | – | 9.25% | 15% (inactive) | –
O=C(N/N=C/c1ccc([N+](=O)[O-])cc1)c1ccc2nc[nH]c2c1 | – | -15.6% | 6.51% (inactive) | –
COc1ccc(N2CCN(c3nc(Cl)nc(N4CCOCC4)n3)CC2)cc1 | inactive | -11.2% | – | –
Cc1ccc(C(=O)NCc2cccnc2)o1 | inactive | -7.92% | – | –
CC1(C)N=C(/C=N/O)C=[N+]1[O-] | – | -9.07% | – | 6.51 µM (active)
CC1NC(=O)c2ccccc2-n2c1nc1cc(F)ccc1c2=O (stereo not drawn) | – | 0.361% | -24.4% (inactive) | –
S=C(NCCc1ccccc1)N1CCn2cccc2C1c1cccnc1 (stereo not drawn) | – | -24.1% | -3.98% (inactive) | –
CN(CC(=O)Nc1ccccc1Cl)C(=O)Cn1nnc(-c2ccc(F)cc2)n1 | inactive | – | – | –
COc1ccc(C2/C=C\CN(S(=O)(=O)/C=C/c3ccccc3)[C@H](Cc3ccccc3)C(=O)N2Cc2ccc(F)cc2)cc1 (stereo partly drawn) | – | 2.68% | 13.6% (inactive) | –
COc1ccc(CCNC(=O)CCCN2C(=O)c3ccccc3C2=O)cc1OC | – | 10.1% | 4.9% (inactive) | –
